“And” between values parts separate entries of the source, which are not always exact repeats. Identical values can stand only once. Hit rate of the full screen: of about 16,000 compounds, about 5,700 (36%) were called active. Not shown: some 24% with an inconclusive outcome. The list shows a part of the results. A number with no mark means an inactive call. Calls come from the whole dose curve; as a rule, active = well fitted curve in the direction sought with a large enough effect; inconclusive = small, poorly fitted or top-dose-only effect, or effect the other way; inactive = no such curve, though single readings can be large or run the other way.

By AC50 is commonly meant the midpoint of the concentration-response curve, whichever way the signal moves.
% is set by controls: 0 for no effect and ±100 for the full control effect.

For the test, the target named is Cytochrome P450 1A2 (Homo sapiens) (UniProt P05177). Nature of the test: Cytochrome panel assay with activity outcomes. The following applies: recombinant CYP, pro-luciferin dealkylation, luminescence, p450-cyp1a2; series mostly up to 57.1 µM; activity, negative = inhibition: at the top concentration.
Chain of Cytochrome P450 1A2 (Homo sapiens) (P05177 whole entry, looked up): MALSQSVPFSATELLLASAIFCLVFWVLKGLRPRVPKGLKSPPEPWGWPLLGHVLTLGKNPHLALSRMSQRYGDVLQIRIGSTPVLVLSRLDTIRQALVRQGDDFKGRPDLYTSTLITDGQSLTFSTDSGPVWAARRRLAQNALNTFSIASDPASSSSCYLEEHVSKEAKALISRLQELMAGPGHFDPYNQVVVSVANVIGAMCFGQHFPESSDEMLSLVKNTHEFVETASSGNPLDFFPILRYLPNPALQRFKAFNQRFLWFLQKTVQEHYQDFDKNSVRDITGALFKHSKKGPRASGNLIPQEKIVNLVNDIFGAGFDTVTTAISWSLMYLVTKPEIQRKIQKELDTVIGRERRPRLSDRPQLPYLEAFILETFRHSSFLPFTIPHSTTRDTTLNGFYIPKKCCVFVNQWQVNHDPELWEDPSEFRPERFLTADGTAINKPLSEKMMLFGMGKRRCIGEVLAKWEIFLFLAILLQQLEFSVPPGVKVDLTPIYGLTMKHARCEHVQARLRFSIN
As to `CC(=O)[C@@]1(O)CC[C@H]2[C@H]3C[C@@H](C)C4=CC(=O)C=C[C@]4(C)[C@@]3(F)[C@@H](O)C[C@]21C`, the “activity, negative = inhibition” value was -14.8% [at 25.6 µM].
With `COc1ccccc1CNC(=O)Cn1nnc(-c2ccncc2)n1`, the AC50 is 12.6 µM (active).
Consider `COc1ccc2cc3cc(C(=O)NCc4ccc5c(c4)OCO5)oc3nc2c1`, for which the AC50 is 0.316 µM (active).
On to `CC1CC/C(=C\c2ccc3c(c2)OCO3)C(=O)/C1=C/c1ccc2c(c1)OCO2` (stereo not given), for which the AC50 was 3.55 µM (active).
Still for that read-out and setting: the same measure for `C=CCNC(=O)c1ccc(Cn2c(=S)[nH]c3cc4c(cc3c2=O)OCO4)cc1`: 8.91 µM (active).
Take `O=C(CN1CCN(S(=O)(=O)c2ccc(F)cc2)CC1)Nc1ccc(Cl)c(C(F)(F)F)c1`: the “activity, negative = inhibition” value is -20.6%.
On the same count and under the same terms, the same measure for `COc1ccc(C(NC(=O)c2ccc(-c3ccccc3)cc2)c2ccccc2)cc1` (stereo not given): -2.05%; for `Cc1ccc(S(=O)(=O)N[C@H]2COC(=O)[C@@H](C)COC(=O)[C@H](C)NC(=O)C/C=C\[C@H]2C)cc1`: -11.4% [at 11.4 µM]; for `CCCNc1[nH]c(=O)n(C)c(=O)c1N=O`: 0.913%.
As to `N#CCCn1c(=O)c(-c2cc(F)cc(F)c2)nc2cnc(Oc3ccccc3)nc21`, the concentration at half-maximal activity (AC50) was 2 µM (active).
As for `COc1ccc(NC(=O)CSc2nc(-c3ccc(C)cc3)cc(C(F)(F)F)c2C#N)cc1`, the “activity, negative = inhibition” value is 16.2%.
On the same count and under the same terms, the same measure for `CC(=O)c1cnc2c(C(=O)O)cnn2c1C`: 2.54%.
In the case of `CC(C)CCNC(=O)Cc1ccccc1[N+](=O)[O-]`, the “activity, negative = inhibition” value was -17.5%.
Turning to `Cc1ccc2c(C)nc(Nc3nc(CSc4nc5ccccc5[nH]4)cc(=O)[nH]3)nc2c1`, the concentration at half-maximal activity (AC50) is 11.2 µM (active).
The same measure, in the same setting: the same measure for `CSc1nc(C)c2c(n1)N(c1ccc(C(C)C)cc1)CC2`: 2 µM (active).
As for `CSc1c(-c2ccccc2)nc2ccc(Cl)cc2c1C(=O)O`, the “activity, negative = inhibition” value was 10.5%.
Take `CCOc1cc(CNCCCN2CCOCC2)cc(Br)c1OCC(=O)Nc1cccc(C(F)(F)F)c1`: the “activity, negative = inhibition” value is -15.4%.
Take `CCOc1ccc(C(=O)CCC(=O)O)cc1`: the “activity, negative = inhibition” value was -8.88%.
With `CN1CCN(Cc2nc3cccc4c3c([n+]2[O-])-c2ccccc2-4)CC1`, the AC50 is 1.26 µM (active).
Still for that read-out and setting: the same measure for `CCC(Sc1nc(C)cc(=O)[nH]1)C(=O)Nc1nc2c(s1)CCCC2` (stereo not given): 12.6 µM (active); for `CCCCCn1c(SCc2ccncc2)nc2cc(C(=O)NCc3ccco3)ccc2c1=O`: 4.47 µM (active); for `COC(=O)C1(C)C=C2C(=C(c3ccccc3)C(=O)C2C)CN1` (stereo not given): 15.8 µM (active).
For `C=CCCC(=O)Nc1nc(C)c(-c2csc(Nc3ccc(Cl)cc3)n2)s1`, the AC50 was 5.01 µM (active).
The same measure, in the same setting: the same measure for `CCCSc1nc(SCC(=O)NCc2ccccc2)c2c3c(sc2n1)COC(C)(CC)C3` (stereo not given): “inactive”.
Still for that read-out and setting: the same measure for `CCn1c(-c2ccoc2C)n[nH]c1=S`: 22.4 µM (active).
For the compound `O=C1[C@H]2[C@H]3[C@H](O)[C@H](O)C/C(=N/OC[C@@H](O)COCc4ccco4)[C@@H]3CC[C@@H]2C(=O)N1Cc1ccc2c(c1)OCO2`, the activity, negative = inhibition was -3.61% [at 11.4 µM].
On to `Cc1noc(C)c1-c1nccc(NCc2cccs2)n1`, for which the AC50 is 0.501 µM (active).
`CC(C)Cn1cnc2c(Sc3c([N+](=O)[O-])ncn3C)nc(N)nc21`: the activity, negative = inhibition was 8.13% [at 2.29 µM].
On to `CCOc1cc(C#N)c(NC(=O)c2cccnc2)cc1OCC`, for which the AC50 was 20 µM (active).
For the compound `COc1ccc([C@@H]2Sc3ccccc3N(CCN(C)C)C(=O)[C@@H]2OC(C)=O)cc1`, the “activity, negative = inhibition” value was -20.6%.
With `CN(Cc1ccco1)c1ncnc2ccc(-c3ccccc3C#N)cc12`, the AC50 is 1 µM (active).
Same read-out and setting: the same measure for `CCCC1C(=O)N(c2ccccc2)C1c1ccccc1` (stereo not given): 12.6 µM (active); for `O=c1cnc2cnc(Oc3ccccc3)nc2n1CCc1ccccc1`: 3.16 µM (active).
Same read-out and setting: the same measure for `Cc1cnc(CNc2cc(-c3ccccc3C)ncn2)cn1`: 12.6 µM (active).
For the compound `N#Cc1cc(-c2ccc(Cl)cc2)cnc1Sc1ccc(F)cc1`, the half-maximal activity concentration (AC50) was 0.112 µM (active).
Consider `CCCCC[C@H](O)c1cccc(OCc2ccc3ccccc3n2)c1`, for which the AC50 was 0.794 µM (active).
`Cn1cccc1C(=O)N1CCC2(CCN(C(=O)Nc3cccc(F)c3)CC2)CC1`: the “activity, negative = inhibition” value was -10.7%.
Turning to `CC(C)CC(=O)N1CCC(O)(CS(=O)(=O)Cc2ccc(Cl)cc2)CC1`, the “activity, negative = inhibition” value is 11%.
For the compound `Cc1ccc(CS(=O)(=O)CCC(=O)NCCCN2CCCC2)cc1`, the “activity, negative = inhibition” value is -13.9%.
On the same count and under the same terms, the same measure for `COc1cccc(/C(O)=C2/C(=O)C(=O)N(c3cc(C)on3)C2c2cccs2)c1` (stereo not given): -13.9%; for `CO[C@@H]1COC(=O)CCC[C@@H](C)[C@H](OC)COC(=O)CCC[C@H]1C`: 5.33% [at 11.4 µM].
Take `Cc1ccc(C(=O)Nc2ccc(Cc3ccncc3)cc2)cc1[N+](=O)[O-]`: the AC50 was 0.282 µM (active).
Still for that read-out and setting: the same measure for `O=C(OCc1ccc(Cl)cc1Cl)c1cccnc1Cl`: 1 µM (active); for `CSc1nnc(-c2cc3c(-c4ccccc4)nn(C)c3s2)n1C`: 0.501 µM (active).
On the same count and under the same terms, the same measure for `Cn1ccc2cc3c(cc21)CCN3C(=O)Nc1cccnc1`: 25.1 nM (active) and 3.98 nM (active).
Take `Cn1cccc1C(=O)N1CCC2(CCCN(c3ccc(-c4ccccc4)cc3)C2)CC1`: the AC50 is 15.8 µM (active).
Take `O=C(Nc1ccc(Br)cc1)c1ccc(CSC2=NCCS2)cc1`: the “activity, negative = inhibition” value is -23.7%.
On the same count and under the same terms, the same measure for `Cn1c2c(c(=O)n(C)c1=O)[C@@H]1c3c(ccc4ccccc34)OC[C@@H]1CO2`: -2.25%.
For the compound `CN1CCc2c(cc(O)c(O)c2Cl)[C@H](c2cccc(Cl)c2)C1`, the “activity, negative = inhibition” value was -4.23%.
In the case of `Cc1ccc(C(=O)CNc2nc3c(c(=O)[nH]c(=O)n3C)n2Cc2ccccc2)cc1`, the “activity, negative = inhibition” value is -22.2%.
On to `CC(C)=CCC/C(C)=C/CO/N=C1/C[C@@H](O)[C@@H](O)[C@@H]2[C@H]3C(=O)N(c4ccc(F)cc4F)C(=O)[C@@H]3CC[C@@H]12`, for which the activity, negative = inhibition was 8.54% [at 11.4 µM].
Still for that read-out and setting: the same measure for `COc1cc(C2C(C#N)=C(N)N(Nc3ccccc3)C3=C2C(=O)CC(C)(C)C3)ccc1OCc1cccc(F)c1` (stereo not given): -13.1%.
`CCCn1nc2cc(C(=O)NCCCCc3ccccc3)ccc2c1OCC`: the “activity, negative = inhibition” value is -8.93%.
With `COc1ccc(N2CC(C(=O)OCC(=O)c3cccc(OC)c3)CC2=O)cc1` (stereo not given), the AC50 is 20 µM (active).
Regarding `CC(=O)c1c(C)nc(-c2ccccc2)n1O`, the half-maximal activity concentration (AC50) was 15.8 µM (active).
Take `O=C(O)C[C@H]1OCC=C2C[N@@+]3([O-])CC[C@]45c6ccccc6N[C@@H]4[C@@H]1[C@H]2C[C@H]53`: the activity, negative = inhibition is -14.3% [at 2.29 µM].
Turning to `CCCNC(=O)c1cc2c(C(F)(F)F)nn(C)c2s1`, the AC50 was 0.794 µM (active).
On the same count and under the same terms, the same measure for `Cc1cnc(CNc2ncncc2-c2ccccc2C)cn1`: 25.1 µM (active).
Turning to `COc1cc(-c2nnc(-c3ccc(N4CCOCC4)cc3)o2)cc(OC)c1OC`, the “activity, negative = inhibition” value is -18.7%.
Consider `CN(C)Cc1cc(C(C)(C)C)ccc1-c1ccc(C(C)(C)C)cc1CN(C)C`, for which the activity, negative = inhibition is -17.9% [at 2.29 µM].

The values above are taken from PubChem BioAssay AID1851 (National Center for Advancing Translational Sciences (NCATS), 2009).
